A selection: hits, their analogues and other compounds. The true share with any hit is near 2.2%.
HMGR II inh: E. faecalis class II HMG-CoA reductase inhibition. purified E. faecalis HMGR, NADPH absorbance 340 nm kinetic. inhibition, % at 10 µM. 190,000 compounds, 0.41% hits. AID 1066;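 active = inhibition above a set limit, the median over all tested compounds plus 3 SD, cut at about 9.5% in these data; inconclusive = no clear call, values can overlap the other calls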;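 also: enzyme runs in reverse so mevalonate oxidation gives rising NADPH absorbance; 0% = complete reaction with DMSO and 100% = background rate lacking mevalonate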
Autophagy HCS: alters autophagy in cells; MEF GFP-LC3 puncta imaging; test concentration mostly 10 µM; calls only at 10 µM (by protocol); 190,000 compounds, 0.98% hits; AID 463193;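 active = percentage of spot-positive cells more than 3 SD above its plate mean, without a fluorescence outlier flag or 80% toxicity; inconclusive = no clear call, values can overlap the other calls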;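 also: spot-positive cell cutoff set from DMSO-treated cells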
Arbovirus inh: arbovirus infection inhibition | inhibition, % at 10 µM | 200,000 compounds, 0.37% hits | arbovirus infection cell-based antiviral screen | AID 1251; in the data active = inhibition above about 30%
NCF1 inh: blocks human p47phox regulatory protein of NADPH oxidases | P14598 | p47phox/p22phox peptide binding, fluorescence polarization, 2 h | inhibition, % at 24.7 µM | 220,000 compounds, 0.53% hits;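 active = inhibition above about 30%, limit read from the data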;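 also: 0% = p47phox with labelled peptide and 100% = labelled peptide alone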
Target sequence (P14598 whole entry, looked up): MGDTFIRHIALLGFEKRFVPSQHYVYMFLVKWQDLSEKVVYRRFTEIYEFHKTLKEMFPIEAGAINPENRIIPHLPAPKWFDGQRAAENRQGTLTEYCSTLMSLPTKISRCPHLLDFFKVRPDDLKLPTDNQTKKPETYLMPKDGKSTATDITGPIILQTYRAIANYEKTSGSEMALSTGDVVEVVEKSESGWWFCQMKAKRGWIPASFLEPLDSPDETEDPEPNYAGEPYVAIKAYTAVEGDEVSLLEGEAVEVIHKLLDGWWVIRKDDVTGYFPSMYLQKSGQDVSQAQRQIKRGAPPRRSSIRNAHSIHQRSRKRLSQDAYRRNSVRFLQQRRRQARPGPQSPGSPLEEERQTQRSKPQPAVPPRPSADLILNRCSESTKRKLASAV
DTT redox prof: compounds producing H2O2 with reducing agent – biochemical, NIH compound library profiling, artefact control for MLSCN library redox annotation, primary screen; DTT-dependent redox cycling H2O2, phenol red/HRP absorbance; 100% = 100 µM peroxide control, 0% = buffer; activation, % at 10 µM; 200,000 compounds, 0.03% hits;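 active = activation of at least 50% relative to the plate's high and low controls in the primary single-dose screen; inactive = activation below 50%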;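 also: compound incubated with DTT at 0.8 mM final as the reducing agent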
Ins promoter up: MIN6 insulin promoter up-regulation. MIN6 insulin promoter-GFP reporter, high-content imaging; active compounds read high. z-score at 5 µM. 190,000 compounds, 0.3% hits;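 active = z-score above 3 at 5 µM with at least 500 cells counted in the well; inconclusive = wells under 500 cells, flagged as cytotoxic or low count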
* hit, by the source's call; i = inactive; ? = inconclusive; . = no result shown; + = active, no number.

SMILES	HMGR II inh	Autophagy HCS	Arbovirus inh	NCF1 inh	DTT redox prof	Ins promoter up
COCC1CCN(Cc2nc(-c3cccs3)no2)C1 (centres undefined)	-2	i	-1	-13	-1	-0.04
COc1ccc(CC(=O)Nc2cccc(SC)c2)cc1OC	8	i	1	6	-1	-0.93
CCCCOC(=O)c1ccc(N=Nc2c(C)c(C#N)c(O)[nH]c2=O)cc1	.	.	.	-7	.	.
O=C(COc1ccccc1[N+](=O)[O-])N/N=C/c1cccs1	-2	i	-8	-10	0	0.06
Cn1c(-c2c(N)n(C3CCCC3)c3nc4ccccc4nc23)nc2ccccc21	3	+	-43	-25	2	0.13
O=[N+]([O-])c1ccc(N/N=C/c2sc(N3CCOCC3)nc2-c2ccccc2)c(S(=O)(=O)Nc2ccc(Cl)cc2)c1	-5	+	-5	-68	-1	?
CCN1CCN(Cc2ccc(NC(=O)c3ccc(C)c(NC(=O)C(=O)c4c[nH]c5ccccc45)c3)cc2C(F)(F)F)CC1	.	.	.	59*	.	-3.5
Cc1ccc(-c2csc3ncnc(NS(=O)(=O)c4ccc(Cl)cc4)c23)cc1	0	i	46*	-8	0	-0.21
COc1cccc2c3c(c(C)nc12)CC(C)O3 (centres undefined)	-5	i	11	-32	-3	1
CC1(C)[C@H]2CC=C(CN3CCC(N4CCC(C(=O)N5CCCC5)CC4)CC3)[C@@H]1C2	-3	i	-30	-17	0	-1
CC(NCCC1(Cc2ccccc2Cl)CCOC(C)(C)C1)c1cccs1 (centres undefined)	.	.	.	-16	.	0.31
CCOC(=O)c1sc(=NC(=O)CCS(=O)(=O)c2ccccc2)n(C)c1C	-4	i	11	-13	0	0.25
COCCN(C)C(=O)CC1C(=O)NCCN1CC(c1ccccc1)c1ccccc1 (centres undefined)	2	i	5	-9	0	0.89
O=C1NC(NS(=O)(=O)c2ccc(Cl)cc2)(C(F)(F)F)C(=O)N1c1ccccc1 (centres undefined)	-4	i	5	-8	0	0.07
COC(=O)c1onc(-c2c(Cl)cccc2Cl)c1C(=O)OC	.	.	.	47*	.	-0.1
O=C1/C(=C/c2ccc(N3CCCC3)cc2)NC(=S)N1C1CC1	-5	+	2	-102	2	.
COCCNC(=O)c1c(NC(=O)c2nc(SC)ncc2Cl)sc2c1CCCC2	-1	+	-7	-30	0	0.42
C=CCNc1nc(NCc2ccccc2)c(C#N)c2c1CN(C)CC2	-4	i	-20	-6	0	-0.93
COc1ccc(C(=O)c2sc3nc(C)cc(-c4cccs4)c3c2N)cc1	-3	+	4	-44	2	2.7
CCC(=O)c1c(OCc2ccccc2)ccc2c(C)cc(=O)oc12	-6	i	-7	-11	0	-0.76
COc1cccc(N/C(N)=N/c2nc(CSc3ccccn3)cc(=O)[nH]2)c1	-9	+	-14	-13	-1	0.07
CC1CCN(CCCCOc2ccccc2-c2ccccc2)CC1	-1	i	9	1	1	-0.46
CCC(C(=O)NCc1ccncc1)c1ccccc1 (centres undefined)	-5	i	-6	-9	0	-0.26
CCN(CC)Cc1cc(O)c(CN(CC)CC)cc1O	0	i	1	46*	-1	0.73
CCOC(=O)Cn1c(=O)oc2cc(S(=O)(=O)N(C)c3cccc(C)c3)ccc21	.	.	.	-13	.	0.55
SMILES	HMGR II inh	Autophagy HCS	Arbovirus inh	NCF1 inh	DTT redox prof	Ins promoter up
Nc1nnc(CC(=O)N/N=C/c2ccc(-c3cccc(C(=O)O)c3)o2)s1	.	.	.	-6	.	1.2
Cc1ccc(NC(=O)CN2C(=O)/C(=C3\SC(=S)N(C4CCS(=O)(=O)C4)C3=O)c3ccccc32)cc1 (centres undefined)	0	i	18	76*	0	-0.24
Cc1ccc2sc(N(CCCN(C)C)C(=O)c3nc4ccccc4s3)nc2c1C	-3	i	-22	32*	0	0.87
CC(=O)Nc1nc(SCC(=O)NCc2ccc(F)cc2)[nH]c(=O)c1NC(=O)c1cccs1	-5	+	5	7	-2	-0.19
COc1cccc(N2CCN(c3ncnc4c3[nH]c3ccc(F)cc34)CC2C)c1 (centres undefined)	-4	+	-47	-24	3	-3.7
Cc1cc(C)cc(N(CCC#N)C(=O)CSc2nc3nc(C)cc(C)n3n2)c1	-1	i	2	-16	2	-0.01
CCOC(=O)c1oc2ccc(CNC3CCCCC3)c(Cl)c2c1C	6	i	-20	-12	1	-1.8
CN(C)c1c2ccccc2nc2c(F)c(F)c(F)c(F)c12	-2	i	-22	-13	0	.
COc1cc2oc(-c3ccc(O)cc3)cc(=O)c2c(O)c1OC	.	.	.	41*	.	-1
O=C(COC(=O)c1ccccn1)Nc1ccc2c(c1)OCO2	2	i	-4	1	0	-0.01
Cc1ccc(Nc2ccc(C(=O)NC3CCCCC3)cn2)cc1	.	.	.	-18	.	-0.38
CCN1CCCC1CNc1ncnc2c1[nH]c1ccc(Cl)cc12 (centres undefined)	-2	+	-19	6	4	-2.3
CC1CCN(S(=O)(=O)c2ccc(S(=O)(=O)N3CCCN(Cc4ccccc4)C3)cc2)CC1	.	i	.	.	1	.
O=c1[nH]c(/C=C/c2cccc3ccccc23)nc2ccccc12	-1	i	-6	54*	-1	-0.41
Nc1ccccc1C(=O)NNc1c2ccccc2nc2ccccc12	.	.	.	-4	.	0.42
CC(C)(C)NC(=O)C(Cc1ccccc1)NS(=O)(=O)c1cccc2nsnc12 (centres undefined)	4	+	3	-6	1	-1.1
CCC(Sc1nc2cc3c(cc2c(=O)n1Cc1ccco1)OCO3)C(=O)Nc1ccccc1OC (centres undefined)	-4	+	-16	-17	22	-0.17
Cc1cccc(-n2nc(C)c3c(C(=O)O)cc(-c4cccs4)nc32)c1	0	i	42*	-6	-1	1.8
N#C/C(C(N)=O)=C1/SC=C(c2ccccc2)N1c1ccccc1	.	.	.	-2	.	0.15
O=C(NCCCCc1ccccc1)C1CC(c2ccccc2C(F)(F)F)=NO1 (centres undefined)	.	.	.	-19	.	0
C=CCn1c(=O)[nH]c2cc(C(=O)N3CC=C(c4ccccc4)CC3)ccc2c1=O	-4	i	4	-3	0	0.44
CCOC(=O)C1C(=O)CC(=O)CC1CC(C)SCC (centres undefined)	-1	i	14	79*	3	0.33
CC(=O)Nc1ccc(SCC(=O)N(CCC#N)c2cc(C)cc(C)c2)cc1	0	i	49*	-2	0	.
CCN(CC)c1ccc(/C=C/c2nc3ccccc3s2)cc1	-1	+	0	-171	5	.
Cc1ccc2c(c1)c(Sc1ccccc1)c(CC(=O)O)n2C	0	i	31*	-5	0	-0.31
COc1ccc(C(=O)NCCCc2nc3ccccc3n2Cc2ccccc2C)cc1OC	6	+	-3	-1	0	-0.56

Source: PubChem (several laboratories)
